Screening data deposited in PubChem BioAssay by National Center for Advancing Translational Sciences (NCATS).
This is a sample that favours compounds with a hit; in the whole collection about 21% have one here.
ELG1 DNA repair – ELG1-dependent DNA repair inhibition. 2.3% of 330,000 active. AID 504467. Potency, µM (series often up to 46.1 µM), without a hit: at the top dose activity change, negative = inhibition, actives largely listed as inhibitors. HEK293T ELG1-luciferase reporter, luminescence, 16 h; DNA damage induced by 5-fluorouridine; further: potency means the concentration at half of the fitted maximal effect; nearly all actives have a fitted effect of over 55% in size
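Step one: seed 2,000 cells per well. Step two: pin-transfer compound or DMSO alongside 5-fluorouridine. Step three: incubate 16 hr, 37 °C, 5% CO2. Step four: add ONE-Glo, wait 30 min, read luminescence.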
DT40 TDP1 no CPT – qHTS for Inhibitors of human tyrosyl-DNA phosphodiesterase 1 (TDP1): qHTS in cells in absence of CPT | Potency, µM (highest dose often 46.2 µM), for the others: at the highest dose activity change, negative = growth inhibition, actives largely listed as inhibitors | DT40 Tdp1-/- hTDP1 cells, no CPT, ATP luminescence, 48 h | 15% of 420,000 active; further: potency means the concentration at half of the fitted maximal effect; nearly all actives have a fitted effect of over 55% in size
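A cellular qHTS used chicken DT40 cells lacking endogenous Tdp1 but carrying stably transfected human TDP1. Compounds were applied without camptothecin, and cell growth kinetics were judged by ATP-dependent luminescence after ≥48 hr.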
TDP1 cell CPT – DT40-hTDP1 cell growth loss with CPT; Potency, µM (doses to about 46.2 µM), without a hit: at the top dose activity change, negative = growth inhibition, actives largely listed as inhibitors; 12% of 420,000 active; chicken DT40 Tdp1-/-;hTDP1 cells + 20 nM CPT, ATP luminescence, 48 h; further: potency means the concentration at half of the fitted maximal effect; nearly all actives have a fitted effect of over 55% in size
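Chicken DT40 Tdp1-/- cells stably complemented with human TDP1 were seeded at 400 cells/well in medium containing 20 nM camptothecin, exposed to pin-transferred compounds, and grown at 37 °C for at least 48 hr. Viability was read as ATP luminescence.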
IL-1B inflam inh – blocks inflammasome-driven IL-1 beta release | THP-1 LPS/ATP IL-1B secretion, AlphaLISA, 16 h; hits give low values | activity change, % at 57.5 µM | 4.7% of 360,000 active | AID 743279; in the data active means activity change below about -50%; inconclusive means mostly about -30% to -49%
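Secreted IL-1B measured by AlphaLISA bead assay after 16 h compound exposure of THP-1 cells; compounds (final up to 57.5 uM) added 1 h before LPS (250 ng/mL) and ATP (1.25 mM) stimulation; lower signal means less secretion.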
Gal4-VP16 FLuc – inhibits Gal4-VP16 luciferase reporter, ROR gamma counter-screen. 3.5% of 310,000 active. Drosophila S2 Gal4-VP16 UAS-luciferase, luminescence, 20 h. AID 2546. Potency, µM (highest dose often 53.6 µM), for inactives: at the top dose activity, negative = inhibition, hits mostly inhibitors;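 further: Gal4-VP16 expression switched on by copper sulfate through the metallothionein promoter; potency means the concentration at half of the fitted maximal effect; nearly all actives have a fitted effect of over 50% in size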
RORg inh – inhibitors of mouse ROR gamma transcriptional activity; P51450; Drosophila S2 Gal4-RORgamma UAS-luciferase reporter, 20 h; Potency, µM (highest dose often 53.6 µM), inactives show top-dose activity change, negative = inhibition, most hits filed as inhibitors; 5.4% of 310,000 active; further: potency means the concentration at half of the fitted maximal effect; nearly all actives have a fitted effect of over 60% in size
Target sequence (P51450 whole entry, looked up, the tested form may be a part): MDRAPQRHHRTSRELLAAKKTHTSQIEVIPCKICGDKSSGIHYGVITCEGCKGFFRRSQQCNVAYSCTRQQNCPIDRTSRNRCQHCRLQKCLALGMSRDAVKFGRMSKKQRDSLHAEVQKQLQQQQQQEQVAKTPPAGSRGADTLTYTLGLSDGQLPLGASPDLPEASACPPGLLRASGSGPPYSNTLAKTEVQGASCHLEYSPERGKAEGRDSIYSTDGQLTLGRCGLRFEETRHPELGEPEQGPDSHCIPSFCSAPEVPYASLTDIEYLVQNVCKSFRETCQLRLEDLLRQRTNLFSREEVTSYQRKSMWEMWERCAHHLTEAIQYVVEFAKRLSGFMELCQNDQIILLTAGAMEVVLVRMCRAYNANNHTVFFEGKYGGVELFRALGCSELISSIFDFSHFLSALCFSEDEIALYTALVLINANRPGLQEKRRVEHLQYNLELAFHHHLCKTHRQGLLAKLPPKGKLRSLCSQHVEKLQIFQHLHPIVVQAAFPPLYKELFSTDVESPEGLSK
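Read-out: Photinus luciferase luminescence; inhibitors lower reporter signal. Insect Schneider cells with Gal4-ROR gamma fusion under metallothionein promoter, UAS reporter; 700 uM final copper sulfate induction, 20 hr, ambient temperature.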
* = called active by the depositor; i = inactive; ? = inconclusive; / = no result given; [ ] = dose if it differs, or a comment. Unless noted, the call rests on the fitted dose curve; in most records, active means well fitted curve in the direction sought with a large enough effect; inconclusive means small, poorly fitted or top-dose-only effect, or another doubt; inactive means no such curve, though single readings can be large; an effect the other way counts as inactive or inconclusive. On the % scale 0 is the no-effect control and ±100 the full control effect.

SMILES	ELG1 DNA repair	DT40 TDP1 no CPT	TDP1 cell CPT	IL-1B inflam inh	Gal4-VP16 FLuc	RORg inh
O=C(NC1(C(F)(F)F)NC(=O)N(CCc2ccccc2)C1=O)c1ccc(Cl)cc1 (stereo not given)	/	?	21µM*	/	/	/
Cc1ccc(S(=O)(=O)c2nnn3c2nc(NCCc2ccccc2)c2sccc23)cc1	/	?	16µM*	/	/	/
CCc1cccc(C)c1NC(=O)Cn1c(=O)n(-c2ccc(C)cc2)c(=O)c2c1cnn2C	/	-1%	-18%	/	/	/
O=C(Nc1ccc(-c2ccco2)cc1)C1CCCN(Cc2ccc(CO)o2)C1 (stereo not given)	?	?	?	-12	0%	-9%
O=C(N/N=C/c1ccc(OC(=O)c2cccs2)cc1)c1cccc(F)c1	?	21µM*	23µM*	-12	4%	?
CCOC(=O)C1C(c2cc(OC)c(OC)c(OC)c2)NC(=S)NC1(O)C(F)(F)F (stereo not given)	1%	16%	1%	10	3%	1%
CCN(CC(=O)Nc1cccc(C(C)=O)c1)S(=O)(=O)c1ccccc1	-3%	-17%	1%	2	-2%	-19%
O=C(NNc1ccc(F)cc1F)C1CCC1	?	-19%	-5%	/	1%	5%
Cc1ccc(Cl)c(OCC(=O)NCC(c2cccs2)N2CCOCC2)c1 (stereo not given)	?	?	26µM*	?	/	/
CCn1cc(CN2CCC(C(=O)Nc3cccc(-c4cscn4)c3)CC2)cn1	-10%	-8%	-4%	-11	-1%	-1%
CC(=O)c1ccc(OCc2cc(C(=O)NC(C)c3cnn(C)c3)no2)cc1 (stereo not given)	?	-5%	-29%	9	?	36%
Cc1ccc(NC(=S)NNC(=O)c2ccc(N3CCOCC3)c([N+](=O)[O-])c2)cc1Cl	8%	-12%	1%	-16	13µM*	16µM*
COc1ccc(C(=O)Nc2nc(-c3nnn(-c4cc(OC)ccc4OC)c3C)ns2)cc1	/	16µM*	16µM*	/	/	/
CCc1nnc(NC(=O)CSc2nnc(CNc3ccc(F)cc3)n2C2CCCCC2)s1	0%	-1%	1%	-3	-10%	16%
O=c1[nH]nc(N2CCOCC2)c(=O)[nH]1	2%	16µM*	?	1	2%	-1%
N#Cc1ccsc1NC(=O)CCc1ccccc1	?	21µM*	?	53	?	?
CC(C)CC1C(=O)N(Cc2cn(Cc3ccco3)nn2)CCS(=O)(=O)N1Cc1ccc(-c2ccc(F)cc2)cc1 (stereo not given)	/	16µM*	?	-72*	/	/
Cc1ccc(-c2nc3ccsc3c(=O)[nH]2)cc1	?	-9%	-7%	40	18%	23%
O=C(Nc1ccc2c(c1)OCCO2)c1ccc(Br)cc1	?	?	?	?	?	-26%
CC(=O)Nc1cccc(NC(=O)C(=O)NCC(c2ccco2)N2CCc3ccccc32)c1 (stereo not given)	-13%	?	?	-8	/	/
O=C(COc1ccccc1Cl)NCC(c1cccs1)N1CCOCC1 (stereo not given)	-11%	?	?	0	/	/
CS(=O)(=O)NN1C(=O)c2ccccc2NC1c1ccccc1O (stereo not given)	20%	-2%	-2%	7	2%	3%
COc1cc(NC(=O)[C@@H]2CCCN(S(=O)(=O)c3cccc4cccnc34)C2)cc(OC)c1OC	?	13µM*	10µM*	0	/	/
Cc1ccccc1NC(=O)COC(=O)/C=C/c1cn(-c2ccccc2)nc1-c1cccnc1	?	?	-1%	10	-6%	15%
COc1ccc(NC(=O)c2ccc3snnc3c2)cc1	?	?	-20%	-19	-1%	36%
SMILES	ELG1 DNA repair	DT40 TDP1 no CPT	TDP1 cell CPT	IL-1B inflam inh	Gal4-VP16 FLuc	RORg inh
CCOC(=O)c1ccc(NC(=O)CCc2c(C)nc3c(-c4ccc(F)cc4)c(C)nn3c2C)cc1	/	-3%	-25%	/	/	/
COc1ccccc1-n1c2nc3ccccc3nc2c2c(=O)n(-c3cc(C)cc(C)c3)cnc21	?	?	3.7µM*	-95*	-12%	49%
Cc1nn(CC(=O)NCCN2CCCCC2C)c(=O)c2cc(-c3ccccc3)nn12 (stereo not given)	9%	-24%	-12%	-5	-3%	-2%
CCN1CCc2c(sc(NC(=O)c3ccc(S(=O)(=O)N4CCCCCC4)cc3)c2C(=O)NC)C1	-1%	?	?	i	-6%	-12%
CN(CC(=O)Nc1cccc(S(=O)(=O)NC2=NCCCCC2)c1)Cc1ccc(C(C)(C)C)cc1	?	21µM*	29µM*	?	5%	6%
CCOC(=O)c1c(NC(=O)C2=COCCO2)sc2c1CCN(C(=O)OC)C2	?	18µM*	?	-26	/	/
Fc1ccc(N2C(=S)SC(=Nc3ccccc3)C2=Nc2ccccc2)cc1	/	?	?	0	/	/
COc1ccc2c(c1)C(=O)[C@H](OC(=O)NCc1ccco1)[C@@H](c1ccc(OC)c(Br)c1)O2	/	/	/	/	7%	-5%
COc1ccc(Cn2c(=O)c3oc4ccccc4c3n(CC(=O)Nc3c(C)cccc3C)c2=O)cc1	/	5.8µM*	7.3µM*	/	/	/
CCCCCCCCN1[C@@H](CC(=O)OCC)c2ccc(C(F)(F)F)cc2S1(=O)=O	/	26µM*	13µM*	4	/	/
O=C(Nc1ccc(F)c(Cl)c1)N1CC=C(c2c[nH]c3ccccc23)CC1	/	16µM*	23µM*	/	/	/
